Source: the supplement of paper PMC7366291
Where a name gives a salt, the structure may show the parent alone.

What follows are compounds tested on Danio rerio Tg(wt1b:EGFP) embryo, pronephros (assay: fraction of imaged embryos annotated as normal kidney; higher = less nephrotoxic; extreme values may be limits of the assay). Details: 25 µM; exposure: 24-48 hpf.
Method in brief: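 From 24 to 48 hpf at 28.5°C, dechorionated Tg(wt1b:EGFP) zebrafish embryos in 12-well plates were kept in 5 mM HEPES-buffered E3 with 0.003% PTU, 0.5% DMSO and 25 μM compound. Pronephroi were imaged by widefield fluorescence at 470 nm and judged by eye from maximum projections. Reported is the proportion of embryos per treatment in the normal-kidney category.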

SMILES	fraction of imaged embryos annotated as normal kidney
O=C1NCN(c2ccccc2)C12CCN(CCCC(c1ccc(F)cc1)c1ccc(F)cc1)CC2 [Fluspirilen]	0.333
CN(C)[C@@H]1C(O)=C(C(N)=O)C(=O)[C@@]2(O)C(O)=C3C(=O)c4c(O)ccc(Cl)c4[C@@H](O)[C@H]3C[C@@H]12 [Demeclocycline hydrochloride]	0.5
Clc1ccc(COC(Cn2ccnc2)c2ccc(Cl)cc2Cl)cc1 (configuration not stated) [Econazole nitrate]	0.417
O=C(O)CCC(=O)c1ccc(-c2ccccc2)cc1 [Fenbufen]	0.0909
C=C[C@H]1CN2CC[C@H]1C[C@@H]2[C@@H](O)c1ccnc2ccc(OC)cc12 [Quinidine hydrochloride monohydrate]	0.75
CN1CCN(C(c2ccccc2)c2ccccc2)CC1 [Cyclizine hydrochloride]	0.833
CC1(C)S[C@@H]2[C@H](NC(=O)[C@H](NC(=O)N3CCNC3=O)c3ccccc3)C(=O)N2[C@H]1C(=O)O [Azlocillin sodium salt]	0.5
